Source: PubChem (several laboratories)
Hits are enriched below; roughly 3.1% of the tested compounds scored in any of these assays.
PAX8 inh HTS = inhibitors of PAX8-driven TPO luciferase reporter, primary screen, RMG-I cells, single concentration; SteadyGlo, 24 h; inhibition, % at 12.6 µM; 360,000 compounds, 1.2% hits; AID 652154, 2013;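 active = mean replicate inhibition at least 60% with every replicate also reaching 60%; inconclusive = only one of the two criteria is met; inactive = mean below 60% and not all replicates reaching 60%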;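 note: luciferase light reporting Pax8 driven TPO promoter activity; plate controls were median of neutral control wells for no effect and mitoxantrone controls for full effect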
LGR2 inh = inhibitors of bursicon-induced LGR2 CRE-luciferase signal, primary screen, cell-based, HEK293, CRE-luciferase reporter, bursicon stimulation. Drosophila bursicon receptor LGR2 (rickets). bursicon-stimulated, 4 h. inhibition, % at 9.99 µM. 380,000 compounds, 0.35% hits;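 active = drop in luminescence signal, shown as inhibition above about 50% in the replicate tests, limit read from the data, passing the limit was not always enough; inconclusive = probably only some replicates passing the limit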;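 note: agonist challenge used bursicon conditioned medium at about half maximal strength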
TWEAK-Fn14 inh = inhibitors of TWEAK-Fn14 signaling, primary screen, luciferase reporter cells, uHTS; inhibition, % at 10 µM; TWEAK-stimulated Fn14 reporter cells, luciferase luminescence, 8 h; 360,000 compounds, 2% hits; in the data active = inhibition above about 50%
TROY signal inh = inhibitors of TROY-driven NF-kB signaling, primary screen, Q293 LMP1-TROYcd cells, NF-kB luciferase, uHTS; Q293 LMP1-TROYcd NF-kB luciferase reporter, 4 h; inhibition, % at 10 µM; 360,000 compounds, 0.98% hits; AID 1347056, 2019;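 active = compounds whose plate-normalised and pattern-corrected inhibition of the luciferase reporter signal at the single screening dose is 50% or more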
LMP1 NFkB inh = EBV LMP1-driven NF-kappaB luciferase reporter inhibitors, primary screen, cell-based, luminescence, single point | LMP1-induced NF-kappaB luciferase reporter cells | inhibition, % at 12.5 µM | 350,000 compounds, 0.69% hits; in the data active = inhibition above about 41%; inconclusive = no clear call, values can overlap the other calls;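 note: 0% = neutral control wells and 100% = reference inhibitor control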
EWS-Fli inh = EWS/Fli-driven NR0B1 reporter inhibitors, primary screen, A673 cells, NR0B1 luciferase, luminescence, MLPCN library; viability-normalised; inhibition, % at 12.6 µM; 350,000 compounds, 0.67% hits; AID 651661, 2012;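 active = mean inhibition of at least 50% after viability correction, with every replicate also passing that limit; inconclusive = mean reaches 50% but only one of two replicates passes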;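 note: firefly luciferase signal divided by Alamar Blue viability fluorescence both relative to DMSO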
Numbers without * were called inactive; ? = inconclusive; / = no result shown.

SMILES	PAX8 inh HTS	LGR2 inh	TWEAK-Fn14 inh	TROY signal inh	LMP1 NFkB inh	EWS-Fli inh
COc1ccccc1NC(=O)N[C@@H]1CC[C@@H](CCNC(=O)Cc2ccccn2)O[C@H]1CO	-6	13	/	/	/	-1
COc1ccc(NC(=O)Nc2cccc3c2O[C@@H](CN(C)Cc2ccc(Cl)c(Cl)c2)[C@H](C)CN([C@@H](C)CO)C3=O)cc1	/	11	/	/	/	9
COc1ccc(/C=C2\CCc3ccccc3C2=O)cc1O	-60	?	74*	31	-6	-7
Cc1cc(C)n(-c2cccc(C(=O)O)c2)n1	7	1	80*	19	-22	8
CC(=O)NC(c1ccc(C)cc1)c1cc(Cl)c2cccnc2c1O (stereo not drawn)	36	20	12	18	29	12
COc1cccc(Nc2nc(-c3ccc4c(c3)OCCO4)cs2)c1	/	/	33	43	-36	/
CC(=O)N1CC2(C1)[C@H](c1ccc(-c3cccc(F)c3)cc1)[C@@H](CO)N2CC1CCCC1	/	2	/	/	/	-5
N=c1oc2cc(O)ccc2cc1C(=O)Nc1ccc(Cl)cc1	-146	-44	15	-3	-57	-80
C[C@H](CO)N1C[C@H](C)[C@H](CN(C)S(=O)(=O)c2ccccc2)OCCCC[C@H](C)Oc2ccc(NC(=O)Nc3ccc(C(F)(F)F)cc3)cc2C1=O	74*	20	/	/	/	4
Cc1cc(C(=O)CSc2nnc(-c3ccccc3)n2-c2ccccc2)c(C)n1-c1ncn[nH]1	17	/	-16	-17	1	/
Cc1cccc(OCC(=O)Nc2nc3ccc([N+](=O)[O-])cc3s2)c1	/	/	1	59*	4	/
CCOC(=O)C1CCCN(c2c(N3CCC(N4CCCCC4)CC3)c(=O)c2=O)C1 (stereo not drawn)	-4	2	-1	-9	-11	-3
CCOC(=O)c1cc(C)n(CCc2ccccc2)c1C	/	/	-2	-39	-18	/
Cc1cc(C)nc(Nc2nc(-c3ccccc3)cs2)n1	-15	42	63*	39	-54	40
CC(C)CC#Cc1cnc2c(c1)C(=O)N([C@H](C)CO)C[C@H](C)[C@H](CN(C)Cc1ccccc1C(=O)O)O2	/	-7	/	/	/	5
Cc1ccc(S(=O)(=O)NC[C@H]2CC[C@H]3[C@H](CN3Cc3cc(F)ccc3F)O2)cc1	/	/	/	/	/	5
C[C@H]1C[C@H]2[C@@H]3CCC4=CC(=O)C=C[C@]4(C)[C@@]3(Cl)[C@@H](O)C[C@]2(C)[C@@]1(O)C(=O)CO	5	3	2	20	1	3
CC(=O)Nc1ccc(CNc2nc(NCC3CC3)nc3ccsc23)cc1	-25	31	-3	-19	/	-6
COc1ccc(S(=O)(=O)Nc2ccc3c(c2)C(=O)N([C@H](C)CO)C[C@@H](C)[C@@H](CN(C)S(=O)(=O)c2ccc(Cl)cc2)OCCCC[C@@H](C)O3)cc1	31	9	/	/	/	13
Cc1cc(Cl)c(S(=O)(=O)N2CCN(c3ccccn3)CC2)cc1OCC(=O)NC1CCCCC1	13	19	63*	53*	32	-1
COc1ccc(OC2C(=O)N(Cc3ccc4c(c3)OCO4)C2c2cccs2)cc1 (stereo not drawn)	/	22	61*	37	19	/
COc1ccc(C)cc1NC(=O)COC(=O)C1COc2ccccc2O1 (stereo not drawn)	3	-3	3	15	-4	4
Cc1[nH]c2ccccc2c1C(=O)C(C)OC(=O)c1ccccc1NCCO (stereo not drawn)	6	-3	53*	31	-11	-7
Cc1n[nH]c(C)c1S(=O)(=O)Nc1ccc2c(c1)OCCO2	/	/	82*	63*	29	/
CCc1ccc(S(=O)(=O)Nc2ccc(O)c3ccccc23)cc1	27	18	94*	-11	20	-17
SMILES	PAX8 inh HTS	LGR2 inh	TWEAK-Fn14 inh	TROY signal inh	LMP1 NFkB inh	EWS-Fli inh
Cn1ncc2c(O/N=C(\N)c3ccc(C(F)(F)F)cc3)ncnc21	92*	/	-17	13	-11	68*
C=CC(=O)N1C/C(=C/c2ccc(Cl)cc2)C(=O)/C(=C\c2ccc(Cl)cc2)C1	110*	104*	107*	85*	86*	77*
CC(=O)Nc1ccc2c(c1)C(=O)N(C)[C@H]1CC[C@H](CC(=O)NCc3ccc(F)cc3)O[C@H]1CO2	1	1	/	/	/	5
O=C(CC1CC1)N1CC(=O)N2[C@H](C1)[C@H](c1ccc(/C=C/c3ccccc3)cc1)[C@@H]2CO	/	18	/	/	/	-5
O=C(O)CSCC(=O)N1CCN(c2ccnc3cc(Cl)ccc23)CC1	/	/	12	-12	5	/
COc1ccc(C#Cc2ccc3c(c2)[C@H]2[C@H](CCN2C(=O)Nc2ccc(C(F)(F)F)cc2)[C@@H](CO)N3C)cc1	11	-23	/	/	/	2
CC(=O)OCC(=O)[C@H]1CC[C@H]2[C@@H]3CCC4=CC(=O)CC[C@]4(C)[C@H]3CC[C@]12C	-2	5	-4	8	1	-3
COCC(=O)Nc1ccc2c(c1)[C@@H]1C[C@H](CC(=O)NCCN3CCCCC3)O[C@@H](CO)[C@@H]1O2	4	0	/	/	/	4
O=C(Nc1sc2c(c1C(=O)O)CCCCC2)c1ccccc1	0	-27	64*	37	3	-151
O=C(C[C@@H]1CC[C@@H]2[C@H](COC[C@H](O)CN2Cc2nccs2)O1)NCc1ccccc1Cl	-13	2	/	/	/	-1
O=C(O)c1ccc(C(=O)C(=O)c2ccccc2)cc1	16	0	-5	2	0	-5
Cc1ccc(O)c(C(=O)c2cnn(C(=O)c3cccc(S(=O)(=O)N(C)C)c3)c2)c1	-7	1	63*	40	-7	-4
COc1cc(CCC(=O)Nc2ccc(C)c(S(=O)(=O)N3CCCCCC3)c2)cc(OC)c1OC	20	7	51*	34	28	13
COc1cc([C@@H]2c3cc4c(cc3[C@@H](O)[C@H]3COC(=O)[C@H]23)OCO4)cc(OC)c1O[Si](C)(C)C(C)(C)C	47	20	6	12	6	1
Cc1cc(/C=C2\SC(=S)N(C)C2=O)c(C)n1-c1cccc(O)c1	-134	-63	92*	10	13	37
CCOc1ccccc1NC(=O)COC(=O)c1cccc(-c2ccc(OC(C)=O)cc2)c1	4	/	64*	62*	-16	8
CN(C)CCNc1ncnc2c1sc1nc(-c3ccccc3)c3c(c12)CCCC3	64*	26	2	39	-9	45
COc1ccc(/C=N/NC(=O)c2ccccc2Cl)cc1CSc1nc2ccccc2s1	23	/	-1	-12	0	/
CCCCC(=O)NC(c1ccccc1Cl)c1ccc2cccnc2c1O (stereo not drawn)	85*	22	2	7	72*	29
